Source: PubChem BioAssay
NPC1 promoter act = NPC1 promoter activation; Huh7 NPC1 promoter luciferase reporter, 24 h; Potency, µM (top dose mostly 9.22 µM), most hits filed as activators; 320,000 compounds, 2.4% hits; AID 485313; note: nearly all actives have a fitted effect of over 60% in size
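NPC1 promoter–luciferase Huh7 cells; 24 h compound; luminescence.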
ELG1 genotoxic = genotoxicity induction in ELG1-luciferase HEK293T cells | HEK293T ELG1-luciferase reporter, luminescence, 16 h | 330,000 compounds, 1.3% hits | Potency, µM (titrated, usually from 46 µM), most hits filed as activators; note: nearly all actives have a fitted effect of over 60% in size
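16 hr compound incubation (37 °C, 5% CO2) of HEK293T cells carrying luciferase-tagged ELG1; luciferase then measured by ONE-Glo luminescence after 30 min at RT.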
Rab9 promoter act = activates the Rab9 promoter; Huh7 Rab9 promoter-luciferase reporter, luminescence, 24 h; Potency, µM (highest dose often 9.22 µM), actives largely listed as activators; 320,000 compounds, 2.8% hits; note: nearly all actives have a fitted effect of over 60% in size
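Huh7 reporter line, Rab9 promoter upstream of luciferase. Compound exposure 24 h at 37 °C in reduced-serum medium with 10% FBS. Read-out: luminescence.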
SMN2 splice up = increases expression of the SMN2 splice variant; HEK293 SMN2-luciferase splicing reporter, luminescence, 30-36 h; Potency, µM (titrated, usually from 46.1 µM), hits mostly activators; 210,000 compounds, 2.8% hits; note: nearly all actives have a fitted effect of over 55% in size
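qHTS luciferase splicing reporter: luminescence rises when SMN2 exon 7 is included in transfected HEK293 cells. Compound exposure lasted 30-36 h at 37C, with 4.5 mM final sodium butyrate as control, followed by a ONE-Glo read.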
ELG1 DNA repair = ELG1-dependent DNA repair inhibition | HEK293T ELG1-luciferase reporter, luminescence, 16 h; DNA damage induced by 5-fluorouridine | Potency, µM (doses to about 46.1 µM), hits mostly inhibitors | 330,000 compounds, 2.3% hits | AID 504467; note: nearly all actives have a fitted effect of over 55% in size
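Cells (2,000 per well) received 5-fluorouridine plus test compound or DMSO and were incubated 16 hr at 37 °C, 5% CO2. Luciferase activity was read by luminescence 30 min after ONE-Glo addition; signal suppression marked inhibition of damage-induced ELG1 function.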
FLuc counter = counter-screen for miR-21 project: firefly luciferase inhibitors or activators; P08659; purified FLuc, Km substrates, luminescence inhibition; Potency, µM (doses to about 57.5 µM), usual class: inhibitors; 360,000 compounds, 6.9% hits; AID 588342; note: nearly all actives have a fitted effect of over 55% in size
Target sequence (P08659 whole entry, looked up): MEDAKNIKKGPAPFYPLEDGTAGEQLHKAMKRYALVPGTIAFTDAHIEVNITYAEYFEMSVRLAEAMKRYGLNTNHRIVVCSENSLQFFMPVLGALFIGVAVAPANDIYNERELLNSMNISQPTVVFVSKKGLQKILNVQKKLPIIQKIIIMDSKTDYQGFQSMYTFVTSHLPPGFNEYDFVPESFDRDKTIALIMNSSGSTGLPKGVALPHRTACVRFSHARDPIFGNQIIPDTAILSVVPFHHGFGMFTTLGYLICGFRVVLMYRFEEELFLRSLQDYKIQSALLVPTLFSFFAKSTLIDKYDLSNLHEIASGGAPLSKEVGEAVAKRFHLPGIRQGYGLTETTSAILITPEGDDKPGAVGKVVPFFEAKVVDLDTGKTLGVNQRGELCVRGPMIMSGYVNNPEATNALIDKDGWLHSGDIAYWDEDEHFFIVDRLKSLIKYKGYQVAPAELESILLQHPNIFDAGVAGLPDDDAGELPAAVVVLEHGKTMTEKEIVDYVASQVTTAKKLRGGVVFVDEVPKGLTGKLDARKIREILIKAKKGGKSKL
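Purified P. pyralis luciferase, 10 nM final, with Km-level 10 uM D-luciferin and 10 uM ATP in 50 mM Tris acetate pH 7.5, 10 mM Mg acetate, 0.01% Tween-20, 0.05% BSA; 6-point qHTS titration about 60 µM downward; luminescence read.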
Large screens that a line does not name were inactive. Rows were chosen to be rich in hits. Some 9.2% of all compounds tested hit in one or more screens of this group. Calls come from the whole dose curve; as a rule, active = well fitted curve in the direction sought with a large enough effect; inconclusive = small, poorly fitted or top-dose-only effect, or another doubt; inactive = no such curve, though single readings can be large; an effect the other way counts as inactive or inconclusive.

O=C(NC1CC(=O)c2sccc21)c1ccc(Cl)cc1Cl (stereo not given)	NPC1 promoter act inconclusive, ELG1 genotoxic inconclusive, Rab9 promoter act 2.8µM, SMN2 splice up 5µM, ELG1 DNA repair inconclusive, FLuc counter 17µM
CCC(C)c1ccc(NC(=O)N2CCOCC2)cc1 (stereo not given)	NPC1 promoter act 2.51µM, ELG1 genotoxic inconclusive, Rab9 promoter act 2.51µM, ELG1 DNA repair inconclusive, FLuc counter 15.1µM (no result: SMN2 splice up)
COC(=O)c1ccc(NC(=O)Cc2ccc(C)cc2)cc1	none
CCOC(=O)N1CCN(c2nc(-c3ccc(OC)cc3)no2)CC1	NPC1 promoter act inconclusive, ELG1 DNA repair inconclusive, FLuc counter 17µM
Nc1c(Cl)ncnc1NCCO	none (no result: SMN2 splice up)
CCOc1ccc(S(=O)(=O)N2CCN(c3cc(Cl)ccc3Cl)CC2)c2ccccc12	none (no result: NPC1 promoter act, ELG1 genotoxic, Rab9 promoter act, ELG1 DNA repair)
O=C(Nc1nc2ccccc2[nH]1)c1cccs1	NPC1 promoter act 1.3µM, ELG1 genotoxic inconclusive, Rab9 promoter act 1.3µM, SMN2 splice up 3.5µM, ELG1 DNA repair inconclusive, FLuc counter 4.8µM
COc1cc(Cl)c(C)cc1NC(=O)c1cc(CN2CCOCC2)on1	none (no result: NPC1 promoter act, ELG1 genotoxic, Rab9 promoter act, SMN2 splice up, ELG1 DNA repair)
CCCCOCCCNc1ncnc2c1[nH]c1ccccc12	ELG1 DNA repair inconclusive, FLuc counter inconclusive
Cc1ccc(CNC(=O)C(C)n2nc(C)c3sc4ccccc4c3c2=O)cc1 (stereo not given)	FLuc counter 13.5µM (no result: NPC1 promoter act, ELG1 genotoxic, Rab9 promoter act, SMN2 splice up, ELG1 DNA repair)
Cc1cccc(NC(=O)c2oc3ccccc3c2NC(=O)c2cc(=O)c3cc(Cl)ccc3o2)c1	none (no result: NPC1 promoter act, ELG1 genotoxic, Rab9 promoter act, ELG1 DNA repair)
COc1ccccc1C1=CN(Cc2ccccc2)CCC1=O	none (no result: NPC1 promoter act, Rab9 promoter act, SMN2 splice up, FLuc counter)
CCNc1nc(N)c(C(=O)c2ccc(Cl)s2)s1	NPC1 promoter act inconclusive, ELG1 genotoxic inconclusive, Rab9 promoter act 3.55µM, SMN2 splice up 20µM, ELG1 DNA repair inconclusive, FLuc counter 9.53µM
Cn1c(NC(=O)c2ccc(C(C)(C)C)cc2)cc(=O)n(C)c1=O	ELG1 genotoxic 9.2µM, ELG1 DNA repair inconclusive
Cc1c(/N=C(\[O-])Nc2ccc(Br)cc2)sn[n+]1C	NPC1 promoter act 0.282µM, ELG1 genotoxic 0.366µM, Rab9 promoter act 0.1µM, ELG1 DNA repair inconclusive, FLuc counter 1.07µM (no result: SMN2 splice up)
COc1ccc(-n2c(-c3ccc(Br)cc3)c[n+]3c2CCc2ccccc2-3)cc1	ELG1 DNA repair inconclusive
O=C(NCCCn1ccnc1)c1cn(-c2ccccc2)nc1-c1ccc(F)cc1	FLuc counter 11µM
O=C(Cc1csc(NC(=O)Nc2ccc(Cl)cc2)n1)NCc1ccccn1	NPC1 promoter act inconclusive, Rab9 promoter act inconclusive, ELG1 DNA repair inconclusive, FLuc counter 1.1µM (no result: SMN2 splice up)
Cc1cccc(C)c1OCC(=O)Nc1ccc(NC(=O)c2ccco2)cc1	none (no result: SMN2 splice up)
Cc1noc(C)c1-c1ccc2ncnc(NCc3ccccc3)c2c1	SMN2 splice up 2.82µM (no result: NPC1 promoter act, ELG1 genotoxic, Rab9 promoter act, ELG1 DNA repair, FLuc counter)
COC(=O)c1ccc(CSc2nc3c([nH]c4ccccc43)c(=O)n2-c2cc(C)cc(C)c2)o1	none (no result: NPC1 promoter act, ELG1 genotoxic, Rab9 promoter act, SMN2 splice up, ELG1 DNA repair)
c1ccc(-c2noc(C3CCCCC3)n2)nc1	NPC1 promoter act inconclusive, ELG1 genotoxic 6.51µM, Rab9 promoter act 2.82µM, SMN2 splice up 11.2µM, ELG1 DNA repair inconclusive, FLuc counter 10.7µM
CCOc1ccc(-c2nonc2NC(=O)c2ccccc2C)cc1	SMN2 splice up inconclusive (no result: NPC1 promoter act, ELG1 genotoxic, Rab9 promoter act, ELG1 DNA repair)
Cc1ccc(C(=O)Nc2nnc(NC(=S)Nc3ccccc3)s2)cc1	ELG1 DNA repair inconclusive, FLuc counter 19µM (no result: SMN2 splice up)
O=C(Nc1ccc(F)cc1)N1CCCCCC1	ELG1 DNA repair inconclusive (no result: SMN2 splice up)
O=C(O)c1cccc(NC(=O)c2cccc(S(=O)(=O)Nc3cccc([N+](=O)[O-])c3)c2)c1	FLuc counter inconclusive (no result: SMN2 splice up)
